From PubChem BioAssay come the findings set out here.

The source made the active and inactive calls.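 The calls were made as follows, unless noted: active = inhibition above 20% together with a positive visual image hit; inconclusive = visual image hit but inhibition not above 20%; inactive = no visual image hit.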

Assay [1] is described as follows: inhibitors of TNFa-induced NFkB p65 translocation, primary screen, imaging, HUVEC, MLSMR starter and 10KST1 sets (AID 438).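 Also: compound added about 3h40 before a 20 min TNFalpha stimulation.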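 As to inhibition: signal is the nuclear over cytoplasmic p65 intensity ratio per well.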 Particulars: HUVEC TNFa-induced p65 nuclear translocation; cell count: measured here: nuclei count (cytotoxicity indicator), at 2.08 µM; inhibition: at 2 µM, stronger effect = higher value, 0% TNFa-plus-vehicle, 100% no-TNFa wells.
Assay [2] is described as follows: inhibitors of mutant huntingtin aggregation, primary screen, imaging, exon1htt(103Q)mCFP cells, high-content imaging (AID 483;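 active = visual image review flags a hit and inhibition of aggregation exceeds 20%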;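 also: compound exposure lasted 3 days before fixation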;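 as to nuclei count: percent of the per-plate median nuclei count of sample wells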). Particulars: exon1htt(103Q)mCFP cell line, aggregate imaging, at 2 µM; inhibition of aggregation: stronger effect = higher value; nuclei count: measured here: cell count, toxicity.
A short description of assay [3]: inhibitors of E-selectin induction by TNFa, primary screen, imaging, HUVEC, immunofluorescence, MLSMR starter and 10KST1 sets (AID 487;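 active = visually confirmed hit in the image check and inhibition above 20%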;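 as to inhibition: signal is fraction of cell area covered by stained E-selectin grains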;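 as to nuclei count: 100% = median nuclei count of all wells on the same plate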). Particulars: HUVEC TNFalpha-induced E-selectin immunofluorescence imaging, at 2 µM; inhibition: stronger effect = higher value; nuclei count: measured here: cell number, toxicity.
In assay [4] the target is Voltage-gated potassium channel subunit beta-2 (Rattus norvegicus) (UniProt P62483). As to the kind of experiment: KvBeta enzyme negative modulators, primary screen, biochemical, NADPH fluorescence (AID 622;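 active = fluorescence slope higher than the sample average by over 3 SD, cut at about -0.22 in these data, passing the limit was not always enough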;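 also: slope of raw intensity against log time taken from 70 to 1610 s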). Particulars: recombinant KvBeta, 4-cyanobenzaldehyde reduction, at 10 µM, stronger effect = higher value.
Chain of Voltage-gated potassium channel subunit beta-2 (Rattus norvegicus) (P62483 whole entry, looked up): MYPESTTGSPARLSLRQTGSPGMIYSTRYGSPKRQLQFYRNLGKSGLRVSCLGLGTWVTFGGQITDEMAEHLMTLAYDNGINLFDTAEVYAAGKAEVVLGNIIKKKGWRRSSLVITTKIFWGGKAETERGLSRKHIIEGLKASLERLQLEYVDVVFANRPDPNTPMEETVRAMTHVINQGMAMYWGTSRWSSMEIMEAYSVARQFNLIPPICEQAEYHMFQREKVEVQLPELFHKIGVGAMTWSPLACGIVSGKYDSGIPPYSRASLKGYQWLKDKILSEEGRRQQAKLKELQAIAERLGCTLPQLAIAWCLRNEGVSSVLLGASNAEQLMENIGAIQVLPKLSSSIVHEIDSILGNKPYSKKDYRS
For assay [5] the target is unchanged. As to the kind of experiment: KvBeta positive modulators, primary screen, biochemical, NADPH fluorescence (AID 623;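 active = NADPH fluorescence slope more negative than the mean of all samples by about 3 SD, 99.7% confidence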;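 also: fluorescence intensity change per second fitted from 20 to 320 s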). Particulars: Recombinant KvBeta, NADPH fluorescence decrease slope, 10 min; at 10 µM; stronger effect = lower value.
The target of assay [6] is Alpha-2C adrenergic receptor (Homo sapiens) (UniProt P18825). In words: modulators of alpha2C/GIRK thallium flux, primary screen, cell-based, HEK293 alpha2C/GIRK1/2 (AID 624;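 active = fluorescence slope after compound addition differing from the mean of all screened samples at 99.7% confidence, in either direction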;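 also: slope of fluorescence ratio to pre-addition baseline per second over 15 to 24 s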). Particulars: thallium flux BTC fluorescence, at 10 µM, actives lie on both sides.
Chain of Alpha-2C adrenergic receptor (Homo sapiens) (P18825 whole entry, looked up): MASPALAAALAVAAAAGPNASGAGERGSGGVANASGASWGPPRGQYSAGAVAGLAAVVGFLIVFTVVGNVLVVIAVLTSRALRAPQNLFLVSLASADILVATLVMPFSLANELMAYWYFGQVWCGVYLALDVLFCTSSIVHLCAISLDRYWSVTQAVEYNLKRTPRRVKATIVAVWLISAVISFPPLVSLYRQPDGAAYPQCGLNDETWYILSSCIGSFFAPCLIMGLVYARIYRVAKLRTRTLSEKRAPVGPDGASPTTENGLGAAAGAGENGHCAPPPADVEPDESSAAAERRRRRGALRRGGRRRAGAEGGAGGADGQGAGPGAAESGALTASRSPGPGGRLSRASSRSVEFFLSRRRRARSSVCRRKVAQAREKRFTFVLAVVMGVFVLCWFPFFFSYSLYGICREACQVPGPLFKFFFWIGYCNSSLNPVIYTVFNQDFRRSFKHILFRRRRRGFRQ
A short description of assay [7]: inhibitors of Sendai virus-induced IRF3 signaling, primary screen, TLR/RLR signaling modifier project, cell-based, Sendai virus stimulus, luciferase, 10K MLSCN set (AID 602276;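 active = inhibition at or above 50% at 10 µM; inactive = inhibition below 50%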;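 also: firefly luciferase from ISG56 promoter only with Renilla not read in this screen; 0% = Sendai virus plus DMSO and 100% = medium plus DMSO without virus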). To be noted: HEK293 RL24 IRF3 luciferase reporter, at 10 µM, stronger effect = higher value.
Assay [8] in a line: inhibitors of poly I:C-induced TLR3 signaling, primary screen, cell-based, poly I:C stimulus, luciferase, 10K MLSCN set (AID 602277;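 active = inhibition of the reporter signal at or above 50%; inactive = inhibition below 50%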). To be noted: HEK293-TLR3 RL24 IRF3 luciferase reporter, at 10 µM, stronger effect = higher value.

On to `COC(=O)CSC1=C(C#N)C(c2ccc(F)cc2)CC(=O)N1` (centres undefined), for which the cell count in assay [1] was 591. The inhibition in assay [1] was 2.5% (inactive); in assay [3], 0.6% (inactive); in assay [7], 10.2% (inactive); in assay [8], 19.4% (inactive). For the same compound, in assay [2], the inhibition of aggregation was -6.5% (inactive). Further, the nuclei count was 91.8% in assay [2] and 91% in assay [3]. The fluorescence slope in assay [4] is -0.542 (inactive). In addition, the NADPH fluorescence slope in assay [5] is -3.8e-05 (inactive). Besides, the slope in assay [6] is 0.00754 (inactive).

Take `Cc1ccc(C)c(NC(=O)c2ccc3c(c2)N(Cc2ccc(F)cc2)C(=O)CS3=O)c1` (centres undefined): the cell count in assay [1] was 622. For the same compound, the inhibition in assay [1] was 6.2% (inactive); in assay [3], 3.5% (inactive); in assay [7] it was 4.49% (inactive); in assay [8] it was 20.4% (inactive). The inhibition of aggregation in assay [2] was -0.7% (inactive). Further, the nuclei count was found to be 105% in assay [2] and 122% in assay [3]. The fluorescence slope in assay [4] was -0.546 (inactive). In assay [5], the NADPH fluorescence slope is -2.3e-05 (inactive). Besides, the slope in assay [6] was 0.00733 (inactive).

In the case of `OC(COc1ccc2ccccc2c1)CN1CCOCC1` (centres undefined), the cell count in assay [1] amounted to 780. Moreover, the inhibition in assay [1] was 4.7% (inactive); in assay [3] it was -44.7% (inactive); in assay [7], 3.23% (inactive); in assay [8], 11.9% (inactive). The inhibition of aggregation in assay [2] is 3.4% (inactive). The nuclei count amounted to 83% in assay [2] and 95.6% in assay [3]. Besides, the fluorescence slope in assay [4] is -0.441 (inactive). Further, the NADPH fluorescence slope in assay [5] was -8.9e-05 (inactive). Besides, in assay [6], the slope is 0.00562 (inactive).

Turning to `CC1=C(C(=O)Nc2ccccc2)C(c2ccccn2)n2nc(CCCO)nc2N1` (centres undefined), the cell count in assay [1] was 662. Further, the inhibition in assay [1] was 6.2% (inactive); in assay [3], -8.5% (inactive); in assay [7] it was 9.62% (inactive); in assay [8], 29.7% (inactive). In assay [2], the inhibition of aggregation is 13.8% (inactive). In addition, the nuclei count in assay [2] worked out at 93.5%; in assay [3], 116%. For the same compound, in assay [4], the fluorescence slope is -0.532 (inactive). In assay [5], the NADPH fluorescence slope is -2.2e-05 (inactive). Further, in assay [6], the slope was 0.00679 (inactive).

Turning to `COc1ccc(S(=O)(=O)Cc2ccc(C(=O)NCCc3ccc(S(N)(=O)=O)cc3)o2)cc1`, the cell count in assay [1] is 686. The inhibition in assay [1] is 0.6% (inactive); in assay [3], -51.1% (inactive); in assay [7], 9.1% (inactive); in assay [8] it was 28.2% (inactive). The inhibition of aggregation in assay [2] is 41.2% (active). For the same compound, the results for the nuclei count in assay [2] and in assay [3] were 71.5% and 114%, respectively. The fluorescence slope in assay [4] is -0.561 (inactive). Moreover, in assay [5], the NADPH fluorescence slope is -2.1e-05 (inactive). Further, the slope in assay [6] is 0.00625 (inactive).

Take `CCOC(=O)c1cc2n(n1)C(C(F)(F)C(F)(F)F)CC(C)N2` (centres undefined): in assay [1], the cell count was 650. In addition, the inhibition in assay [1] was -12.1% (inactive); in assay [3], -30.4% (inactive); in assay [7] it was 11.4% (inactive); in assay [8], 14.9% (inactive). Further, the inhibition of aggregation in assay [2] was 4.6% (inactive). For the same compound, the figures for the nuclei count in assay [2] and in assay [3] were 113% and 106%, respectively. Besides, the fluorescence slope in assay [4] was -0.429 (inactive). The NADPH fluorescence slope in assay [5] was 2.3e-05 (inactive). Also, the slope in assay [6] was 0.00828 (inactive).

In the case of `CSc1cccc(NC(=O)C2CCN(S(=O)(=O)c3ccc(F)cc3)CC2)c1`, the cell count in assay [1] turned out to be 376. The inhibition is -0.2% (inactive) in assay [1], -69.1% (inactive) in assay [3], 16.9% (inactive) in assay [7] and 39.3% (inactive) in assay [8]. The inhibition of aggregation in assay [2] was 10.8% (inactive). For the same compound, the results for the nuclei count in assay [2] and in assay [3] were 104% and 115%, respectively. Moreover, the fluorescence slope in assay [4] is -0.353 (inactive). The NADPH fluorescence slope in assay [5] is 5.7e-05 (inactive). Besides, the slope in assay [6] was 0.00752 (inactive).

Regarding `CS(=O)(=O)N1CCC(C(=O)NCCC2=CCCCC2)CC1`, the cell count in assay [1] came to 427. Also, the inhibition in assay [1] was 4.2% (inactive); in assay [3], -89.9% (inactive); in assay [7], 12.6% (inactive); in assay [8], 8.24% (inactive). In assay [2], the inhibition of aggregation was 8% (inactive). Besides, the nuclei count in assay [2] is 100%; in assay [3] it was 106%. The fluorescence slope in assay [4] is -0.382 (inactive). In addition, the NADPH fluorescence slope in assay [5] was -2.9e-05 (inactive). Moreover, the slope in assay [6] is 0.00662 (inactive).

Turning to `O=C(NCC(F)(F)F)Nc1cccnc1`, the cell count in assay [1] was determined as 309. Besides, the inhibition in assay [1] is 6.5% (inactive); in assay [3] it was -117% (inactive); in assay [7], -2.55% (inactive); in assay [8], 3.81% (inactive). For the same compound, the inhibition of aggregation in assay [2] is -5.6% (inactive). Moreover, the figures for the nuclei count in assay [2] and in assay [3] were 100% and 119%, respectively. In assay [4], the fluorescence slope is -0.318 (inactive). Further, in assay [5], the NADPH fluorescence slope was -5.2e-05 (inactive). Also, the slope in assay [6] is 0.00372 (inactive).

On to `c1ccc(-c2ccc(-c3ccccn3)nn2)nc1`, for which the cell count in assay [1] came out at 231. In addition, the inhibition in assay [1] is 11.2% (inactive); in assay [3], -48.9% (inactive); in assay [7], 7.62% (inactive); in assay [8], 70.6% (active). In addition, the inhibition of aggregation in assay [2] was -2.4% (inactive). Besides, the figures for the nuclei count in assay [2] and in assay [3] were 67.7% and 121%, respectively. Besides, the fluorescence slope in assay [4] was -0.419 (inactive). In addition, the NADPH fluorescence slope in assay [5] was -1.3e-05 (inactive). For the same compound, in assay [6], the slope is 0.00636 (inactive).

With `CCOC(=O)CSc1nnc2n1C(C)(C)Cc1ccccc1-2`, the cell count in assay [1] stood at 305. For the same compound, the inhibition in assay [1] was -0.9% (inactive); in assay [3] it was -102% (inactive); in assay [7], -15.4% (inactive); in assay [8] it was -27.1% (inactive). For the same compound, the inhibition of aggregation in assay [2] was 0.5% (inactive). The nuclei count in assay [2] is 51.3%; in assay [3], 117%. In addition, the fluorescence slope in assay [4] was -0.384 (inactive). Besides, the NADPH fluorescence slope in assay [5] is -8.4e-05 (inactive). Moreover, the slope in assay [6] is 0.00549 (inactive).

Consider `COc1cc(S(=O)(=O)N2CCOCC2)ccc1NC(=O)COC(=O)C12CC3CC(CC(C3)C1)C2`, for which the cell count in assay [1] came out at 533. Besides, the inhibition in assay [1] was -24.9% (inactive); in assay [3] it was 27.1% (inactive); in assay [7], 8.59% (inactive); in assay [8], 19.8% (inactive). The inhibition of aggregation in assay [2] was -8.6% (inactive). The figures for the nuclei count in assay [2] and in assay [3] were 108% and 89.4%, respectively. Also, in assay [4], the fluorescence slope was -0.258 (inactive). The NADPH fluorescence slope in assay [5] is 2.4e-06 (inactive). For the same compound, the slope in assay [6] is 0.00665 (inactive).

Take `CCc1nnc(NC(=O)COC(=O)CN2C(=O)c3ccccc3C2=O)s1`: in assay [1], the cell count worked out at 375. Also, the inhibition was 4.7% (inactive) in assay [1], 4.5% (inactive) in assay [3], -1.09% (inactive) in assay [7] and 12.5% (inactive) in assay [8]. Also, the inhibition of aggregation in assay [2] is 7.1% (inactive). Moreover, the nuclei count in assay [2] stood at 91.2%; in assay [3], 84.7%. Moreover, the fluorescence slope in assay [4] was -0.53 (inactive). For the same compound, the NADPH fluorescence slope in assay [5] is -4.4e-05 (inactive). Moreover, the slope in assay [6] is 0.00636 (inactive).

As to `COc1ccc(OC)c(-c2cc(C(=O)NCc3cccs3)no2)c1`, in assay [1], the cell count is 248. Besides, the inhibition in assay [1] is 1.3% (inactive); in assay [3] it was -23.8% (inactive); in assay [7], 3.16% (inactive); in assay [8], 32% (inactive). Besides, the inhibition of aggregation in assay [2] is 29.5% (inactive). The nuclei count in assay [2] is 101%; in assay [3] it was 124%. The fluorescence slope in assay [4] was -0.487 (inactive). Besides, the NADPH fluorescence slope in assay [5] was -5.5e-06 (inactive). Also, the slope in assay [6] was 0.00616 (inactive).
